Sampled rows, rich in hits. Any-hit rate of the full collection: about 2.8%.
p53 PUMA act – mutant p53 pathway reactivation | 28,000 tested, 1.5% active | SW480 PUMA-promoter luciferase | activation, % at 9.98 µM | AID 624151; in the data active = activation above about 52%
c-Myc SMM – binders of human c-Myc; AID 624141; small molecule microarray, His-c-Myc binding, anti-His fluorescence; P01106; calls only; 17,000 tested, 1.5% active;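 active = spot fluorescence over background with P-value below 7% in all four replicate spots, showing protein binding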;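 also: score is binary with 100 for all four spots passing and 0 otherwise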
Target sequence (P01106 whole entry, looked up): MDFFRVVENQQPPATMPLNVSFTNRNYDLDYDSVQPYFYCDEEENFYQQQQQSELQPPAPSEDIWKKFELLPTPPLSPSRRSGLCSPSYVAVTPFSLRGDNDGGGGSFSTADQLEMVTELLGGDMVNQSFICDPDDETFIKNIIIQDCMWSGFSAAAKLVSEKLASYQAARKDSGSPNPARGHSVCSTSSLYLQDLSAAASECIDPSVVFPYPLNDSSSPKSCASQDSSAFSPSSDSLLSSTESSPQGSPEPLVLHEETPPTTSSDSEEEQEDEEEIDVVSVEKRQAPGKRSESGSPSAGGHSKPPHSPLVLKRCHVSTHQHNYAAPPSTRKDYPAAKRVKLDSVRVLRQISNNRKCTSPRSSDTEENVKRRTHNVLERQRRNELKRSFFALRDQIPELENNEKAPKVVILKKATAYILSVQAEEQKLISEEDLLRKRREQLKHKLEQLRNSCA
STAT3 SMM – binds human STAT3 on microarray | P40763 | Small molecule microarray, His-STAT3 binding, anti-His fluorescence | 17,000 tested, 0.2% active | calls only;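 active = compounds whose four printed spots each show fluorescence over background unusually high for their array block, chance value under 7%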
NFkB SMM – binds human NF-kappa-B p105 on microarray; P19838; Small molecule microarray, anti-His fluorescence binding; calls only; 17,000 tested, 1.3% active;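 active = spot fluorescence over background significantly raised, with a chance value under 7% in all four replicate spots of the compound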;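 also: probe protein is his-tagged human p50 processed subunit at 1 µg/ml; raw spot fluorescence signals with no normalization applied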
p53 mut binder – binds human mutant p53 on microarray | calls only | small molecule microarray binding, anti-GST fluorescence | 17,000 tested, 0.4% active;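 active = compounds whose four printed spots each glow above background more than chance allows, each with a p-value under 7%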
Starred values were filed as active, the others as inactive; i = inactive; . = no result shown; + = active, no number.

SMILES | p53 PUMA act | c-Myc SMM | STAT3 SMM | NFkB SMM | p53 mut binder
COc1ccc(-c2cc(=O)c3c(O)cc(O)cc3o2)cc1 | 95* | i | i | i | i
COc1ccc(CN2C(=O)C(O)(CC(=O)c3ccc(C)s3)c3ccccc32)cc1OC (configuration not stated) | 9 | . | . | . | .
C[C@H](CO)N1C[C@H](C)[C@@H](CN(C)C(=O)Nc2ccc(F)cc2)Oc2ccc(NS(=O)(=O)c3ccc(Cl)cc3)cc2CC1=O | 2 | i | i | i | i
CCCC(=O)n1nc(-c2ccccc2)nc1NCc1ccco1 | 50 | . | . | . | .
N#Cc1cc2c(nc1SCC(=O)Nc1ccccc1C(F)(F)F)CCC2 | 111* | . | . | . | .
Cc1ccc2ccc(C(Nc3ccccn3)c3cccc([N+](=O)[O-])c3)c(O)c2n1 (configuration not stated) | -11 | . | . | . | .
COc1ccc(NC(=O)c2ccco2)c(NC(=O)CSc2ccc(Cl)cc2)c1 | -7 | . | . | . | .
CC1(C)Cc2nc3sc4c(=O)n(CC(=O)NCCc5ccccc5)cnc4c3cc2CO1 | 12 | . | . | . | .
COc1cc(Cc2nccc3cc(OC)c(OC)cc23)c(NC(=O)c2cc(F)c(F)cc2Cl)cc1OC | 1 | . | . | . | .
COc1ccc(/C=C2\Oc3cc(O)cc(O)c3C2=O)cc1O | 3 | i | i | i | i
OCc1nc2ccccc2n1CCCOc1ccc(Br)cc1 | 56* | . | . | . | .
C[C@H]1CCCCO[C@H](CN(C)C(=O)C2CCCCC2)[C@@H](C)CN([C@@H](C)CO)C(=O)c2cc(NS(=O)(=O)c3ccccc3)ccc2O1 | -7 | + | i | + | i
C=CCSc1n[nH]c(-c2ccc(C(F)(F)F)cc2)n1 | 111* | . | . | . | .
COc1ccc(OCC(=O)Nc2ccccc2OC(F)F)cc1 | 65* | i | i | i | i
Cc1ccc(OCCCn2c(CO)nc3ccccc32)cc1 | 63* | . | . | . | .
S=C(NCC1CCCO1)Nc1cccc(Cn2cc(Cl)cn2)c1 (configuration not stated) | -1 | . | . | . | .
O=C(c1cccs1)n1nc(-c2ccccc2)nc1NCc1ccco1 | 86* | . | . | . | .
CC(=O)C1C(=O)[C@@H]2[C@H]3c4c[nH]c5cccc(c45)C[C@H]3C(C)(C)N2C1=O (some centres not stated) | -47 | . | . | . | .
C[C@@H]1CN([C@@H](C)CO)C(=O)c2cc(NS(C)(=O)=O)ccc2O[C@@H](C)CCCCO[C@@H]1CN(C)C(=O)Nc1ccc(C(F)(F)F)cc1 | -4 | i | + | i | i
C[C@@H]1CN([C@H](C)CO)C(=O)c2cc(NC(=O)Nc3ccc4c(c3)OCO4)ccc2O[C@@H]1CN(C)CC1CCCCC1 | 2 | i | i | i | +
S=C(NCC1CCCO1)Nc1cnn(Cc2ccc(Cl)cc2)c1 (configuration not stated) | -3 | + | i | i | i
CCCOc1ccc(C2C(C(=O)Nc3ccccc3OC)=C(C)Nc3ncnn32)cc1OC (configuration not stated) | 5 | i | i | i | i
COC(=O)c1ccccc1NC(=O)c1ccc(NC(=O)COc2ccccc2C)cc1 | -18 | . | . | . | .
CC(C)NC(=O)N(C)C[C@H]1OCCCC[C@H](C)Oc2ccc(NC(=O)Nc3ccc(C(F)(F)F)cc3)cc2C(=O)N([C@H](C)CO)C[C@H]1C | -59 | i | i | + | i
O=C1O[C@H](c2ccccc2)[C@H](c2ccccc2)N2[C@H]1[C@@H](C(=O)N1CCCCCCC1)[C@]1(C(=O)Nc3ccc(C#CC4(O)CCCCCC4)cc31)[C@H]2c1ccc(OCCO)cc1 | . | + | i | + | +
SMILES | p53 PUMA act | c-Myc SMM | STAT3 SMM | NFkB SMM | p53 mut binder
c1ccc2c(c1)OCC(c1nnc3sc(-c4ccncc4)nn13)O2 (configuration not stated) | 4 | . | . | . | .
C[C@@H]1CCCCO[C@@H](CN(C)C(=O)Nc2ccc(C(F)(F)F)cc2)[C@H](C)CN([C@H](C)CO)C(=O)c2cc(NC(=O)Nc3ccc(F)cc3)ccc2O1 | . | i | i | i | i
Cc1ccc(S(=O)(=O)Nc2ccc3c(c2)C(=O)N([C@@H](C)CO)C[C@H](C)[C@@H](CN(C)C(=O)CCC(F)(F)F)OCCCC[C@H](C)O3)cc1 | . | i | i | + | i
COc1cc2c(c(N)c1OC)C(=O)/C(=C/c1cc(C)c(O)c(C)c1)C2 | -2 | i | i | i | i
COc1ccc(C#Cc2ccc3c(c2)[C@]2(C(=O)N3)[C@H](C(=O)N3CCc4cc(OC)c(OC)cc4C3)[C@H]3C(=O)O[C@H](c4ccccc4)[C@H](c4ccccc4)N3[C@@H]2c2ccc(OCCO)cc2)cc1 | . | i | i | + | i
COc1c(C)c(OCC=C(C)C)cc(CO)c1CO | 4 | i | i | i | i
CC1OC(O[C@H]2CC[C@@]3(C)C(CC[C@]4(C)C3CC=C3[C@@H]5CC(C)(C)C[C@@H](O)[C@]5(C)CC[C@]34C)[C@@]2(C)CO)C(OC2OC(C(=O)O)C(O)C(O)C2OC2OCC(O)C(O)C2O)C(O)C1O (some centres not stated) | -6 | i | i | i | i
COc1ccc(C2CC(=O)c3c(O)cc(O)cc3O2)cc1O (configuration not stated) | 63* | i | i | i | i
Cc1noc(C)c1NC(=O)Nc1ccc2c(c1)C(=O)N([C@H](C)CO)C[C@H](C)[C@@H](CN(C)C(=O)C1CCCCC1)OCCCC[C@H](C)O2 | 4 | + | i | i | i
CC(C)Cc1ccc(/C=C/C(=O)N2CCOCC2)cc1 | 81* | . | . | . | .
Cc1cc(C)nc(Nc2n[nH]c(CSc3nc4ccccc4s3)n2)n1 | 0 | i | i | i | i
CC(=O)c1ccc(NC(=O)CSc2nccn2C)cc1 | 93* | . | . | . | .
C/C=C(\C)C(=O)O[C@@H]1C(C)=C2[C@H]3OC(=O)[C@](C)(O)[C@]3(O)[C@H](OC(=O)C(C)CC)C[C@@](C)(OC(C)=O)[C@@H]2[C@H]1OC(=O)CCCCCCC (some centres not stated) | -82 | i | i | i | i
COc1ccc(NC(=O)CN(c2ccc(Br)c(C)c2)S(C)(=O)=O)cc1Cl | 10 | . | . | . | .
Cc1ccc([N+](=O)[O-])cc1NC(=O)CSc1nnnn1-c1ccccc1 | 2 | . | . | . | .

Source: PubChem BioAssay
